Results taken from PubChem BioAssay AID1053124 (Broad Institute, 2014).
Potency and affinity values are given separately. Activity calls are given as the source filed them.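 Rule for the calls: active = cell killing whose fitted half-effect concentration is at most twice the top valid dose tested; inconclusive = flat curve with 30 to 70% killing, or a poor fit; inactive = effect in the rising direction, plus the rest.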

assay: A549 cell cytotoxicity, dose response, cytotoxicity control, ATP luminescence, cherry-pick, set 2 (AID 1053124); conditions: A549 viability, ATP luminescence (CellTiter-Glo), 72 h; series mostly up to 26 µM

| SMILES | outcome |
| --- | --- |
| Cc1cccn2c(=O)c3cc(C(N)=S)c(=N)n(CCCN4CCOCC4)c3nc12 | inactive |
| O=C(O)[C@@H]1CCCN1S(=O)(=O)c1cccc(S(=O)(=O)N2CCC[C@H]2C(=O)O)c1 | inactive |
| O=c1[nH]c(Nc2ccccc2Cl)cc2ccccc12 | inactive |
| CCCCN1C=C(C(=O)OC)C(c2ccccc2Cl)C(C(=O)OC)=C1 | inactive |
| CCOC(=O)C(NC(=O)c1ccccc1)(OCC1(CC)COC1)C(F)(F)F (centres undefined) | inactive |
| CCN(CC)c1ccc2cc(S(=O)(=O)c3ccc(Cl)cc3)c(=O)oc2c1 | inactive |
| CCN1C(=O)c2cccc3c(S(=O)(=O)N(C)C)ccc1c23 | inactive |
| COc1ccc(CCNC(=O)c2cc(S(=O)(=O)N3CCCCC3)c[nH]2)cc1OC | inactive |
| Cc1cccn2c(=O)c(/C=C(\C#N)C(=O)NC3CCS(=O)(=O)C3)c(N3CCC(C(N)=O)CC3)nc12 (centres undefined) | inactive |
| Cc1c(C=O)c2ccccn2c1C(=O)c1cccs1 | inactive |
| Cc1ccc2nc3c(cc(S(=O)(=O)c4ccccc4)c(=N)n3Cc3ccco3)c(=O)n2c1 | inactive |
| CCc1nnc(NC(=O)c2ccc(-c3ccccc3F)o2)s1 | inactive |
| CCc1cccc(OC2OC(CO)C(O)C(O)C2NC(C)=O)c1 (centres undefined) | inactive |
| O=C(O)C1=CC[C@@H](c2ccc(Cl)cc2)N(S(=O)(=O)c2ccc(Cl)cc2)[C@H]1c1ccc(F)cc1 | inactive |
| Cc1ccc(-n2c(C)cc(/C=N/NC(=O)Cn3c4ccccc4c(=O)c4ccccc43)c2C)cc1 | inactive |
| CCN(CC)CCCNc1nc(C)cc(COC)c1C#N | inactive |
| Cc1cc(-c2nc3cccnc3s2)ccc1NS(=O)(=O)c1cccs1 | inactive |
| Cc1ccc(S(=O)(=O)c2cc3c(=O)n4ccccc4nc3n(C)c2=N)cc1 | inactive |
| CN1c2ccc(Cl)cc2C(=O)NC1C1CC=CCC1 (centres undefined) | inactive |
| COCCNC(=S)N/N=C/c1ccc(-c2ccc([N+](=O)[O-])cc2)o1 | inactive |

| SMILES | outcome |
| --- | --- |
| COc1ccc(C2C3=C(CCCC3=O)N(CC(=O)O)C3=C2C(=O)CCC3)cc1 | inactive |
| CC(=O)c1cc2ccc(O)cc2oc1=O | inactive |
| CCOc1ccc(S(=O)(=O)Nc2ccc(C(=O)N(CC)CC(=O)NCc3cccs3)cc2)cc1 | inactive |
| COc1ccccc1NS(=O)(=O)c1cc(NC(=O)CCNC(C)=O)ccc1C | inactive |
| CCOc1ccc(C(=O)c2cc3ccc(O)cc3oc2=O)cc1 | inactive |
| O=C(c1ccc(F)cc1)C1CCN(C(=O)Nc2ccccc2Cl)CC1 | inactive |
| Cc1cc(=O)oc2cc(OC(=O)c3cncc(Br)c3)ccc12 | inactive |
| Cc1c(C(=O)NCc2ccc(Cl)c(Cl)c2)sc(=O)n1Cc1cccc(F)c1 | inactive |
| Cc1ccc(S(=O)(=O)CCC(=O)OCC(=O)Nc2cccc(S(=O)(=O)N3CCCCC3)c2)cc1 | inactive |
| O=C(Cn1ccc([N+](=O)[O-])n1)N1CCCCCC1 | inactive |
| CC1CCCCC1NC(=O)CN1C(=O)c2cccc(N)c2C1=O (centres undefined) | inactive |
| CCc1ccccc1S(=O)(=O)Cc1ccc(C(=O)N2CCN(c3ccccc3OC)CC2)o1 | inactive |
| Nc1cccc2c1C(=O)N(c1ccccc1)C2=O | inactive |
| CCOC(=O)c1cc2c(=O)n3ccccc3nc2n(C(C)C)c1=NC(=O)c1ccco1 | inactive |
| CCOCCCNc1c(CC)c(C)c(C#N)c2nc3ccccc3n12 | inactive |
| CCOC(=O)c1cc2c(=O)n3ccccc3nc2n(Cc2ccc(Cl)cc2)c1=N | inactive |
| CCOC(=O)c1oc2c(CN3CCN(CCO)CC3)c(O)c(CC)cc2c(=O)c1-c1nc2ccccc2s1 | inactive |
| CCOc1ccc(NC(=O)CN(C)C(=O)CCCNC(=O)c2ccc(Cl)cc2)cc1OCC | inactive |
| CCCOc1c(Br)cc(C2C3=C(CCCC3=O)N(C)C3=C2C(=O)CCC3)cc1OC | inactive |
